In the supplement of paper PMC4709259 one finds mean cell size and cell count data, which are given here for 39 compounds.

Molecules are shown by their SMILES. Where a name gives a salt, the structure may show the parent alone. ± gives the standard deviation.

The test system of one assay is Jurkat. In words: mean cell size (FSC-A) relative to DMSO control (fraction of control); higher = larger cells. Conditions: 48 h. In short, it runs like this: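 Jurkat cells at 600 cells/µl were incubated for 1 h and then treated for 48h with the Enzo Screen-Well FDA Approved Drug Library v2.0 at 25µM, with DMSO at 0.9% (v/v) final. Compounds that reduced counts below 20% of controls were retested in 10-fold dilutions down to 25nM. Cell count and mean cell size, taken as forward scatter area, were measured by flow cytometry relative to solvent-only controls. Each plate carried 6-12 controls, and values are means of 3 biological replicates.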
`CN(C)CCC(c1ccc(Cl)cc1)c1ccccn1` (stereo not drawn) [Chlorpheniramine Maleate] (concentration: 25 µM) displayed a mean cell size of 0.961 ± 0.02.
`CCOC(=O)C1=C[C@@H](OC(CC)CC)[C@H](NC(C)=O)[C@@H](N)C1` [Oseltamivir Phosphate] (concentration: 25 µM): the mean cell size was found to be 0.932 ± 0.023.
In the case of `COC(=O)CCC(=O)CN` [Methyl Aminolevulinate·HCl] (concentration: 25 µM), the mean cell size worked out at 0.99 ± 0.033.
In turn, `N=C(N)N` [Guanidine·HCl] (concentration: 25 µM) came in with a mean cell size of 0.94 ± 0.018.
Compound `O=C1NC(c2ccccc2)(c2ccccc2)C(=O)N1COP(=O)(O)O` [Fosphenytoin·Na Pentahydrate] (concentration: 25 µM) had a mean cell size of 0.887 ± 0.058.
Still for that read-out and setting: as for `Cn1nnc2c(C(N)=O)ncn2c1=O` [Temozolomide] (concentration: 25 µM), the figure is 0.959 ± 0.052; as for `CCCCc1nc(Cl)c(CO)n1Cc1ccc(-c2ccccc2-c2nnn[nH]2)cc1` [Losartan Potassium] (concentration: 25 µM), 0.922 ± 0.041.
`Cc1ccc(Nc2nccc(N(C)c3ccc4c(C)n(C)nc4c3)n2)cc1S(N)(=O)=O` [Pazopanib·HCl] (concentration: 25 µM) displayed a mean cell size of 0.9554 ± 0.0092.
Same read-out and setting: as for `CN1CC2c3ccccc3Oc3ccc(Cl)cc3C2C1` (stereo not drawn) [Asenapine Maleate] (concentration: 25 µM), the figure is 0.938 ± 0.019; as for `Cc1cc(C2CCCCC2)n(O)c(=O)c1` [Ciclopirox] (concentration: 2.5 µM), 1.14 ± 0.032.
`COc1ccc2cc(CCC(C)=O)ccc2c1` [Nabumetone] (concentration: 25 µM): the mean cell size came to 0.938 ± 0.032.
For `CN[C@H]1CC[C@@H](c2ccc(Cl)c(Cl)c2)c2ccccc21` [Sertraline·HCl] (concentration: 2.5 µM), the mean cell size came out at 1.008 ± 0.0063.
On to `CCC1=C(C)CN(C(=O)NCCc2ccc(S(=O)(=O)NC(=O)N[C@H]3CC[C@H](C)CC3)cc2)C1=O` [Glimepiride] (concentration: 25 µM), for which the mean cell size worked out at 0.94 ± 0.02.
The compound `Cc1ccc(C(=O)c2ccc(CC(=O)O)n2C)cc1` [Tolmetin·Na] (concentration: 25 µM) returned a mean cell size of 0.964 ± 0.035.
`C#CCN[C@@H]1CCc2ccccc21` [Rasagiline Mesylate] (concentration: 25 µM): the mean cell size came out at 1.03 ± 0.024.
`Cc1cc(NS(=O)(=O)c2ccc(N)cc2)no1` [Sulfamethoxazole] (concentration: 25 µM) returned a mean cell size of 0.962 ± 0.036.
Consider `NCCCC(N)(C(=O)O)C(F)F` (stereo not drawn) [Eflornithine·HCl] (concentration: 25 µM), for which the mean cell size came out at 0.958 ± 0.019.
The compound `Cc1nc2n(c(=O)c1CCN1CCC(c3noc4cc(F)ccc34)CC1)CCCC2` [Risperidone] (concentration: 25 µM) registered a mean cell size of 0.95 ± 0.051.
`C[C@]12C=CC(=O)C=C1CC[C@@H]1[C@@H]2[C@@H](O)C[C@@]2(C)[C@H]1CC[C@]2(O)C(=O)CO` [Prednisolone] (concentration: 25 µM) gave a mean cell size of 0.979 ± 0.017.
Still for that read-out and setting: the figure for `Nc1nc2c(ncn2COC(CO)CO)c(=O)[nH]1` [Ganciclovir] (concentration: 25 µM) is 1.022 ± 0.0079; for `c1ccc2c(c1)CCCC2C1=NCCN1` (stereo not drawn) [Tetrahydrozoline·HCl] (concentration: 25 µM) it is 0.9443 ± 0.007.
In turn, `COc1ccc2[nH]c([S+]([O-])Cc3ncc(C)c(OC)c3C)nc2c1` (stereo not drawn) [Omeprazole] (concentration: 25 µM) had a mean cell size of 0.946 ± 0.035.
Turning to `OC(CCN1CCCCC1)(c1ccccc1)C1CC2C=CC1C2` (stereo not drawn) [Biperiden·HCl] (concentration: 25 µM), the mean cell size is 0.951 ± 0.055.
In turn, `Nc1nnc(-c2cccc(Cl)c2Cl)c(N)n1` [Lamotrigine] (concentration: 25 µM) showed a mean cell size of 1.01 ± 0.028.
`CN1C(=O)OC(C)(C)C1=O` [Trimethadione] (concentration: 25 µM): the mean cell size was 1.07 ± 0.016.
On the same count and under the same terms, as for `Cc1oncc1C(=O)Nc1ccc(C(F)(F)F)cc1` [Leflunomide] (concentration: 25 µM), the figure is 1.07 ± 0.025; as for `O=P(O)(O)C(Sc1ccc(Cl)cc1)P(=O)(O)O` [Tiludronate Disodium] (concentration: 25 µM), 0.961 ± 0.06.
In turn, `OC(Cn1cncn1)(Cn1cncn1)c1ccc(F)cc1F` [Fluconazole] (concentration: 25 µM) came in with a mean cell size of 0.969 ± 0.054.
In the case of `Nc1ncn([C@H]2C[C@H](O)[C@@H](CO)O2)c(=O)n1` [Decitabine] (concentration: 2.5 µM), the mean cell size was determined as 1 ± 0.018.
Same read-out and setting: as for `CCCNC(C)C(=O)Nc1c(C)csc1C(=O)OC` (stereo not drawn) [Articaine·HCl] (concentration: 25 µM), the figure is 0.96 ± 0.028.

In the next assay the test system is Jurkat. Kind of assay: cell count relative to DMSO control (fraction of control); higher = more cells (less growth inhibition). The following applies: 48 h.
In turn, `NNCCc1ccccc1` [Phenelzine Sulfate] (concentration: 25 µM) gave a cell count of 0.882 ± 0.12.
`COc1cc(C(=O)NCc2ccc(OCCN(C)C)cc2)cc(OC)c1OC` [Trimethobenzamide·HCl] (concentration: 25 µM) gave a cell count of 1.07 ± 0.057.
As for `NS(=O)(=O)c1cc2c(cc1C(F)(F)F)NC(Cc1ccccc1)NS2(=O)=O` (stereo not drawn) [Bendroflumethiazide] (concentration: 25 µM), the cell count was 0.902 ± 0.08.
Compound `NC[C@H]1CC[C@H](C(=O)O)CC1` [Tranexamic Acid] (concentration: 25 µM) came in with a cell count of 0.542 ± 0.14.
Still for that read-out and setting: as for `NCC[C@H](O)C(=O)N[C@@H]1C[C@H](N)[C@@H](O[C@H]2O[C@H](CN)[C@@H](O)[C@H](O)[C@H]2O)[C@H](O)[C@H]1O[C@H]1O[C@H](CO)[C@@H](O)[C@H](N)[C@H]1O` [Amikacin Disulfate] (concentration: 25 µM), the figure is 0.921 ± 0.014; as for `Clc1ccccc1CN1CCc2sccc2C1` [Ticlopidine·HCl] (concentration: 25 µM), 0.752 ± 0.017.
`CC(C)(C)NC[C@H](O)COc1cccc2c1CCCC2=O` [Levobunolol·HCl] (concentration: 25 µM) displayed a cell count of 1.11 ± 0.03.
With `CC1(C)S[C@@H]2[C@H](NC(=O)COc3ccccc3)C(=O)N2[C@H]1C(=O)O` [Penicillin V Potassium] (concentration: 25 µM), the cell count is 1.09 ± 0.09.
Consider `OCCN(CCO)c1nc(N2CCCCC2)c2nc(N(CCO)CCO)nc(N3CCCCC3)c2n1` [Dipyridamole] (concentration: 25 µM), for which the cell count is 0.652 ± 0.1.
The compound `CN(C)CCC(c1ccc(Cl)cc1)c1ccccn1` (stereo not drawn) [Chlorpheniramine Maleate] (concentration: 25 µM) came in with a cell count of 0.917 ± 0.11.
In turn, `CCOC(=O)C1=C[C@@H](OC(CC)CC)[C@H](NC(C)=O)[C@@H](N)C1` [Oseltamivir Phosphate] (concentration: 25 µM) had a cell count of 0.939 ± 0.075.
Same read-out and setting: the figure for `COC(=O)CCC(=O)CN` [Methyl Aminolevulinate·HCl] (concentration: 25 µM) is 0.739 ± 0.074; for `N=C(N)N` [Guanidine·HCl] (concentration: 25 µM) it is 1.02 ± 0.096; for `O=C1NC(c2ccccc2)(c2ccccc2)C(=O)N1COP(=O)(O)O` [Fosphenytoin·Na Pentahydrate] (concentration: 25 µM) it is 0.498 ± 0.074.
On to `Cn1nnc2c(C(N)=O)ncn2c1=O` [Temozolomide] (concentration: 25 µM), for which the cell count was 0.543 ± 0.12.
As to `CCCCc1nc(Cl)c(CO)n1Cc1ccc(-c2ccccc2-c2nnn[nH]2)cc1` [Losartan Potassium] (concentration: 25 µM), the cell count was 0.418 ± 0.1.
On the same count and under the same terms, as for `Cc1ccc(Nc2nccc(N(C)c3ccc4c(C)n(C)nc4c3)n2)cc1S(N)(=O)=O` [Pazopanib·HCl] (concentration: 25 µM), the figure is 0.772 ± 0.12; as for `CN1CC2c3ccccc3Oc3ccc(Cl)cc3C2C1` (stereo not drawn) [Asenapine Maleate] (concentration: 25 µM), 0.935 ± 0.16; as for `Cc1cc(C2CCCCC2)n(O)c(=O)c1` [Ciclopirox] (concentration: 2.5 µM), 0.395 ± 0.07.
For the compound `COc1ccc2cc(CCC(C)=O)ccc2c1` [Nabumetone] (concentration: 25 µM), the cell count is 0.888 ± 0.058.
Consider `CN[C@H]1CC[C@@H](c2ccc(Cl)c(Cl)c2)c2ccccc21` [Sertraline·HCl] (concentration: 2.5 µM), for which the cell count turned out to be 0.853 ± 0.12.
Still for that read-out and setting: the figure for `CCC1=C(C)CN(C(=O)NCCc2ccc(S(=O)(=O)NC(=O)N[C@H]3CC[C@H](C)CC3)cc2)C1=O` [Glimepiride] (concentration: 25 µM) is 0.859 ± 0.076; for `Cc1ccc(C(=O)c2ccc(CC(=O)O)n2C)cc1` [Tolmetin·Na] (concentration: 25 µM) it is 0.912 ± 0.11; for `C#CCN[C@@H]1CCc2ccccc21` [Rasagiline Mesylate] (concentration: 25 µM) it is 1.01 ± 0.058.
Consider `Cc1cc(NS(=O)(=O)c2ccc(N)cc2)no1` [Sulfamethoxazole] (concentration: 25 µM), for which the cell count stood at 0.809 ± 0.063.
The compound `NCCCC(N)(C(=O)O)C(F)F` (stereo not drawn) [Eflornithine·HCl] (concentration: 25 µM) gave a cell count of 0.985 ± 0.073.
Same read-out and setting: as for `Cc1nc2n(c(=O)c1CCN1CCC(c3noc4cc(F)ccc34)CC1)CCCC2` [Risperidone] (concentration: 25 µM), the figure is 0.809 ± 0.13; as for `C[C@]12C=CC(=O)C=C1CC[C@@H]1[C@@H]2[C@@H](O)C[C@@]2(C)[C@H]1CC[C@]2(O)C(=O)CO` [Prednisolone] (concentration: 25 µM), 0.836 ± 0.14; as for `Nc1nc2c(ncn2COC(CO)CO)c(=O)[nH]1` [Ganciclovir] (concentration: 25 µM), 0.51 ± 0.1.
In turn, `c1ccc2c(c1)CCCC2C1=NCCN1` (stereo not drawn) [Tetrahydrozoline·HCl] (concentration: 25 µM) displayed a cell count of 1.16 ± 0.094.
Same read-out and setting: the figure for `COc1ccc2[nH]c([S+]([O-])Cc3ncc(C)c(OC)c3C)nc2c1` (stereo not drawn) [Omeprazole] (concentration: 25 µM) is 0.946 ± 0.083; for `OC(CCN1CCCCC1)(c1ccccc1)C1CC2C=CC1C2` (stereo not drawn) [Biperiden·HCl] (concentration: 25 µM) it is 0.654 ± 0.12.
On to `Nc1nnc(-c2cccc(Cl)c2Cl)c(N)n1` [Lamotrigine] (concentration: 25 µM), for which the cell count is 0.734 ± 0.16.
